What all share (experiment): DAPPL (digital affinity profiling via proximity ligation, sequencing); 10 mM Tris-HCl pH 7.5, 50 mM NaCl, 1 mM DTT, 4% glycerol, room temperature, 30 min; GST-TFs on glutathione beads, 16-mer random dsDNA library, 0.1% formaldehyde crosslink after washing; high values mean tight binding
One test has as its target T1, FEV (Homo sapiens, UniProt Q99581 1-238).
T1 sequence: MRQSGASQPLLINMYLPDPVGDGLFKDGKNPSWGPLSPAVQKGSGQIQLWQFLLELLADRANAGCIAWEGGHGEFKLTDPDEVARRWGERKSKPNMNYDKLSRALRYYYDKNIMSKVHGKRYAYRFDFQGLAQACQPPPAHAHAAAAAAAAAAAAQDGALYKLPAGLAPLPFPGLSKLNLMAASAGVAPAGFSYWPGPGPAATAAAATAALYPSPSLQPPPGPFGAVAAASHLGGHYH
To be noted: protein: recombinant; tags: N-terminal GST; dsDNA, one strand shown. In outline:
(§1)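 Binding signal is given per hexamer as its read frequency for a factor divided by its frequency in the tag-only sample. GST-fused human transcription factors were expressed in yeast, captured on glutathione beads, barcoded with DNA and pooled with that sample, then incubated with 200 nmole of a 16-mer random double-stranded DNA library in Tris/NaCl/DTT/glycerol buffer for 30 min at room temperature. The pools were then washed, crosslinked, proximity-ligated, amplified by PCR and sequenced on an Illumina NextSeq500.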

A further test has as its target ETV5 (Homo sapiens, UniProt P41161 1-510). To be noted: protein: recombinant; tags: N-terminal GST; dsDNA, one strand shown. The method, boiled down: as §1
The next test concerns the target HSF1 (Homo sapiens, UniProt Q00613 1-529). To be noted: protein: recombinant; tags: N-terminal GST; chain copies: 3; dsDNA, one strand shown. In outline: as §1
Another test has as its target T2, SPIC (Homo sapiens, UniProt Q8N5J4 1-248).
T2 sequence: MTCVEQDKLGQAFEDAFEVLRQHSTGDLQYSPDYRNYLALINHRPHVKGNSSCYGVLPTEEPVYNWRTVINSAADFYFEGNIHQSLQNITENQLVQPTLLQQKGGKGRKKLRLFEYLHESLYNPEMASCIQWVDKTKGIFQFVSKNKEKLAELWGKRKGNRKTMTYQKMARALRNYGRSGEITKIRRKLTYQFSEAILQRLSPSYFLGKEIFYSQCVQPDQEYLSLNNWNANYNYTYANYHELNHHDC
To be noted: protein: recombinant; tags: N-terminal GST; dsDNA, one strand shown. The method, boiled down: as §1

In another test the target is ELF4 (Homo sapiens, UniProt Q99607 1-663). To be noted: protein: recombinant; tags: N-terminal GST; dsDNA, one strand shown. In outline: as §1
ELF4, sequence (Q99607 whole entry): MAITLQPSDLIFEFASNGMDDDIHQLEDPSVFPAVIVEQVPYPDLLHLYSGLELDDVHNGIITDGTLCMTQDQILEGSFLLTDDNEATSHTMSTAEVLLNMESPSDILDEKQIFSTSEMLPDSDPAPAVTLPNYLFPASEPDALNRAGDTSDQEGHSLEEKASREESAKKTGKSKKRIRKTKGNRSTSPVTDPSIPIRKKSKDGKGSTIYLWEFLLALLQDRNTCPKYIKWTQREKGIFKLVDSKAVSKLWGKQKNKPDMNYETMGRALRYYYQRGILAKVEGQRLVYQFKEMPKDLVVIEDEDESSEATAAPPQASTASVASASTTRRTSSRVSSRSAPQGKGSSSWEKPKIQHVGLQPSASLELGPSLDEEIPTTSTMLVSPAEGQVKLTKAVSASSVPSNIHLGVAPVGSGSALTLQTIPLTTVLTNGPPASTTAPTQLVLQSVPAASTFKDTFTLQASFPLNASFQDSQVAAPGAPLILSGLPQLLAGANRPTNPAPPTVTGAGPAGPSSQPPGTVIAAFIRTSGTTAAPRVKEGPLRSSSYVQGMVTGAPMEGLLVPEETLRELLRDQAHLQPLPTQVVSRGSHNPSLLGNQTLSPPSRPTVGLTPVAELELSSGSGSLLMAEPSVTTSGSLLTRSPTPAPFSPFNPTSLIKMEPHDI
The next test deals with T3, ELK4 (Homo sapiens, UniProt P28324-2 1-405).
T3 sequence: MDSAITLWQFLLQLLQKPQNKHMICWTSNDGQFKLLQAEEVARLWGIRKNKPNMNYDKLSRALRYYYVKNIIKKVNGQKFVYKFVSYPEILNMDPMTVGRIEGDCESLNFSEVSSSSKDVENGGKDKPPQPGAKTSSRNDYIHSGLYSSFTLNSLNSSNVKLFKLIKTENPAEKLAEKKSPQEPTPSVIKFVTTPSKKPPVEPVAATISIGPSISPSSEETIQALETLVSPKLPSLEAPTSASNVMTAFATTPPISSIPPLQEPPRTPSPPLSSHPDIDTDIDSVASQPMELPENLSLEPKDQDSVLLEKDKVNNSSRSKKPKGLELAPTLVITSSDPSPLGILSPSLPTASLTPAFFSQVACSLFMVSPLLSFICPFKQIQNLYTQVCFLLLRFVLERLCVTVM
To be noted: protein: recombinant; tags: N-terminal GST; dsDNA, one strand shown. In outline:
as §1

For another test, the target named is T4, ETV2 (Homo sapiens, UniProt O00321 1-342).
T4 sequence: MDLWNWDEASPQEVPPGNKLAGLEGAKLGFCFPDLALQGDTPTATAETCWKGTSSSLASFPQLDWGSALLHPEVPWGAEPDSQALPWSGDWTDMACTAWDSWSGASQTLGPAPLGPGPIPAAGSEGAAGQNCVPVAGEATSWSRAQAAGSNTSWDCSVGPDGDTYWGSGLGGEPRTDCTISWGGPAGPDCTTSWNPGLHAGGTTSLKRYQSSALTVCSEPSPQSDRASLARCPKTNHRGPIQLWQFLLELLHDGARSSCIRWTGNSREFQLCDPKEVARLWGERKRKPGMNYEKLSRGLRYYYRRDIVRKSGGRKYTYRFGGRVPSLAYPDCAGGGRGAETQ
To be noted: protein: recombinant; tags: N-terminal GST; dsDNA, one strand shown. The method, boiled down: as §1

The target in a further test is T5, ELF3 (Homo sapiens, UniProt P78545 1-371).
T5 sequence: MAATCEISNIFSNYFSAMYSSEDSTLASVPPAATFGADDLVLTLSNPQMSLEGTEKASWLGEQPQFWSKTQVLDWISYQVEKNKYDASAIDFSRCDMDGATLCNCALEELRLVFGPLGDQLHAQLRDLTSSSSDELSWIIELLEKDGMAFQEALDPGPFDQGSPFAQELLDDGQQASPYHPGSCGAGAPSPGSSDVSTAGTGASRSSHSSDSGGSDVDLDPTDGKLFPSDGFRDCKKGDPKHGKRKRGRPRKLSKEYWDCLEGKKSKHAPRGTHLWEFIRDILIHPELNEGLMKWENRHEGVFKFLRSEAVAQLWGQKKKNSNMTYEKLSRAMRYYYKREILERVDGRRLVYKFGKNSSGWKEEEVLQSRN
To be noted: protein: recombinant; tags: N-terminal GST; dsDNA, one strand shown. The method, boiled down: as §1

Another test has as its target CRX (Homo sapiens, UniProt O43186 1-299). To be noted: protein: recombinant; tags: N-terminal GST; dsDNA, one strand shown. In outline:
as §1

The next test deals with ETV1 (Homo sapiens, UniProt P50549 1-477). To be noted: protein: recombinant; tags: N-terminal GST; dsDNA, one strand shown. In outline:
as §1

Another test has as its target T6, ERF (Homo sapiens, UniProt P50548 1-548).
T6 sequence: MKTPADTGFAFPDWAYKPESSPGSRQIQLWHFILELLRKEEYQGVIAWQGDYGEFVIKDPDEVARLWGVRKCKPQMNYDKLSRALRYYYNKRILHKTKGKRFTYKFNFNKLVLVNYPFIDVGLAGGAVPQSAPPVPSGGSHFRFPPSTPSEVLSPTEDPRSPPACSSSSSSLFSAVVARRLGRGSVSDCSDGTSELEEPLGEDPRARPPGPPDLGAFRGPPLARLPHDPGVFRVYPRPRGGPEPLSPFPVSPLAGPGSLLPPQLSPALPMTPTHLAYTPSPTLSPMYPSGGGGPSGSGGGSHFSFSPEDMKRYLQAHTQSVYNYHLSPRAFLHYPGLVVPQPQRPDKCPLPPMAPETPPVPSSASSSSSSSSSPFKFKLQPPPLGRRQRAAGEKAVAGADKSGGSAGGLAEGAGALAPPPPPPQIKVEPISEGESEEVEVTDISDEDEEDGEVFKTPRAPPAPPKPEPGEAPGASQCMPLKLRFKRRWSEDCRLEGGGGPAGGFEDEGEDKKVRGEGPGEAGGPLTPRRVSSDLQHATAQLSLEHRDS
To be noted: protein: recombinant; tags: N-terminal GST; dsDNA, one strand shown. The method, boiled down:
as §1

In a further test the target is T7, ETV3L (Homo sapiens, UniProt Q6ZN32 1-361).
T7 sequence: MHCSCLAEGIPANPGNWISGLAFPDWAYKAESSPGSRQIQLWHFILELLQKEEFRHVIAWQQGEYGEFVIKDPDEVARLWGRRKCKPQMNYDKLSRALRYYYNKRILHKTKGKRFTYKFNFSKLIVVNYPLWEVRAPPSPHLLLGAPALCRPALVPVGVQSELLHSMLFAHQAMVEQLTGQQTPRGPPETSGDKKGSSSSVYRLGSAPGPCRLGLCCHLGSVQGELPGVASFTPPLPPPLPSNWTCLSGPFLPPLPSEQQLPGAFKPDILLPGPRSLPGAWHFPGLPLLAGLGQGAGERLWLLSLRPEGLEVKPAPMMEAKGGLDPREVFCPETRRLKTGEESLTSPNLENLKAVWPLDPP
To be noted: protein: recombinant; tags: N-terminal GST; dsDNA, one strand shown. The method, boiled down: as §1

In another test the target is T8, ETS2 (Homo sapiens, UniProt P15036 1-469).
T8 sequence: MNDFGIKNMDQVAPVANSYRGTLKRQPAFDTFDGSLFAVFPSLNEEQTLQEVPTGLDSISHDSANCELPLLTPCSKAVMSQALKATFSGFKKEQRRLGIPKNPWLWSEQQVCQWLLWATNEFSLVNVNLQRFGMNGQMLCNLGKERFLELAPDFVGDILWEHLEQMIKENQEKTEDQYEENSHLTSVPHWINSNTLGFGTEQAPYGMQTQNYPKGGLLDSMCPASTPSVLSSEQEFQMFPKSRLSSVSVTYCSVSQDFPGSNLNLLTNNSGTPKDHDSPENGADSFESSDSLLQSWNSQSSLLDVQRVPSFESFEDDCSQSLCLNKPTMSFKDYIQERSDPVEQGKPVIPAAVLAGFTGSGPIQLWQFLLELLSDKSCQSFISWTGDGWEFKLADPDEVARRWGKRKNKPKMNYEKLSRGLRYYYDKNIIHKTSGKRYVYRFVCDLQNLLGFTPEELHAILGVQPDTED
To be noted: protein: recombinant; tags: N-terminal GST; dsDNA, one strand shown. The method, boiled down: as §1

The target of a further test is T9, SPDEF (Homo sapiens, UniProt O95238 1-335).
T9 sequence: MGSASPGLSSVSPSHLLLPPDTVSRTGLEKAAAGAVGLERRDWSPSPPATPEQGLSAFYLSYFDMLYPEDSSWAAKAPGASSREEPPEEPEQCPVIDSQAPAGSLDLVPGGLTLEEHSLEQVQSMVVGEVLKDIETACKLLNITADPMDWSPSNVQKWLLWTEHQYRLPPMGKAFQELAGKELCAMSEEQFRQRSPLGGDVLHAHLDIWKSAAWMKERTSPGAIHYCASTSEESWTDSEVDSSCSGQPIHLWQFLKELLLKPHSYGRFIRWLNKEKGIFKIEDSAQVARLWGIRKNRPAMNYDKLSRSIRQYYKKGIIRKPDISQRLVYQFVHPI
To be noted: protein: recombinant; tags: N-terminal GST; dsDNA, one strand shown. In outline: as §1

A further test has as its target T10, ETV7 (Homo sapiens, UniProt Q9Y603 1-341).
T10 sequence: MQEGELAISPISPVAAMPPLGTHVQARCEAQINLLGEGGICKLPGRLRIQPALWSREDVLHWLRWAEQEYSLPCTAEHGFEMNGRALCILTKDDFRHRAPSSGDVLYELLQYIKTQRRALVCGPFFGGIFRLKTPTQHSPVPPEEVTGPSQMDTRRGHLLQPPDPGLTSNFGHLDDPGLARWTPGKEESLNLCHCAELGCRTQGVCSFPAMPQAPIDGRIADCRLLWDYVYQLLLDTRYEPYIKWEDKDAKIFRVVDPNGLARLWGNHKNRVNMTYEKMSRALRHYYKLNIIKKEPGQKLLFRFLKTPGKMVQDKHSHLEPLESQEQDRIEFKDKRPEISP
To be noted: protein: recombinant; tags: N-terminal GST; dsDNA, one strand shown. In outline:
as §1

Another test addresses T11, ELF5 (Homo sapiens, UniProt Q9UKW6-2 1-255).
T11 sequence: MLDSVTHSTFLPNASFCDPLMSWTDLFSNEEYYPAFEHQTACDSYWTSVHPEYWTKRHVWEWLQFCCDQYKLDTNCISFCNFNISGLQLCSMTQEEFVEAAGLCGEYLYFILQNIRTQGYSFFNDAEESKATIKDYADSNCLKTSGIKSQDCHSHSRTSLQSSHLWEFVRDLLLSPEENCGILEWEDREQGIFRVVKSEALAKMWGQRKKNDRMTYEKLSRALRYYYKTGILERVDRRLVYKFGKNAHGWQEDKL
To be noted: protein: recombinant; tags: N-terminal GST; dsDNA, one strand shown. The method, boiled down:
as §1

A further test deals with T12, ETV3 (Homo sapiens, UniProt P41162-2 1-143).
T12 sequence: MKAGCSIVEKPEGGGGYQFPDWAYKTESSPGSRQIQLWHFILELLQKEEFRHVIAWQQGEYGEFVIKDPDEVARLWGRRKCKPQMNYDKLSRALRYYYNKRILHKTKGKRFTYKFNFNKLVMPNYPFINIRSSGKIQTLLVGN
To be noted: protein: recombinant; tags: N-terminal GST; dsDNA, one strand shown. The method, boiled down: as §1

Another test has as its target ETV6 (Homo sapiens, UniProt P41212 1-452). To be noted: protein: recombinant; tags: N-terminal GST; dsDNA, one strand shown. The method, boiled down: as §1

ETV6, sequence (P41212 whole entry): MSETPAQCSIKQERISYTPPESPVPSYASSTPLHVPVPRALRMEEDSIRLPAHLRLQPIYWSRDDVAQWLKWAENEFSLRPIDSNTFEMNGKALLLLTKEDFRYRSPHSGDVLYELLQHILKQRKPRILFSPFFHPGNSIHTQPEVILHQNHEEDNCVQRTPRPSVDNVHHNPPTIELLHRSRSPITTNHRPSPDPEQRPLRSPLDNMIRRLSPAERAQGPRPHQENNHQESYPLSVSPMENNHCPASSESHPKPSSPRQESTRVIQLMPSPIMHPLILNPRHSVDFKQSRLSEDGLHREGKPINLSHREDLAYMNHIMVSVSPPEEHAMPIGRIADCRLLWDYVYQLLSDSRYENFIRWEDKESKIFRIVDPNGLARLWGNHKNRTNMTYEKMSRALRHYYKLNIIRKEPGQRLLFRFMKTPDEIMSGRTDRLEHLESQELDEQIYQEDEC
ETV5, sequence (P41161 whole entry): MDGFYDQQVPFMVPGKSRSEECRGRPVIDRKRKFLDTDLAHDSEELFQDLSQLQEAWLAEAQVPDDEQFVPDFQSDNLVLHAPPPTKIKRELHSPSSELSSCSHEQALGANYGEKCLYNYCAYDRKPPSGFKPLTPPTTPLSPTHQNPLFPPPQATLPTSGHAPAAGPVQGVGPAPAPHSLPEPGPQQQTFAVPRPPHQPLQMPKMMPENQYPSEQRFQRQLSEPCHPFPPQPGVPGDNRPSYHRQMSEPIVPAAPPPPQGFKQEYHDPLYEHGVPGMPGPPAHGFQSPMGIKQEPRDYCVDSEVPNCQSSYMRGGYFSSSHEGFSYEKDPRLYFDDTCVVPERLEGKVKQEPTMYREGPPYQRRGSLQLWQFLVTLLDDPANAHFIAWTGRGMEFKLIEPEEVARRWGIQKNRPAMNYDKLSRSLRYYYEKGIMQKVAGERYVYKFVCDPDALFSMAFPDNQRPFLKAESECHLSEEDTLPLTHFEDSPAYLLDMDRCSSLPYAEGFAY
CRX, sequence (O43186 whole entry): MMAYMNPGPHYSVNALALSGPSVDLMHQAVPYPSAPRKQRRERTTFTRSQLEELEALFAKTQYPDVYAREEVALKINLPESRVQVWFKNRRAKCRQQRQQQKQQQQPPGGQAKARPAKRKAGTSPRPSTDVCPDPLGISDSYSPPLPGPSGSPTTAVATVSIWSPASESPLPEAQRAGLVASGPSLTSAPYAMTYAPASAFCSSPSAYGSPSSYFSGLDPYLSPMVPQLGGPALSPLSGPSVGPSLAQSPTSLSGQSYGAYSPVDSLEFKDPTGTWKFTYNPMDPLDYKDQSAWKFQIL
ETV1, sequence (P50549 whole entry): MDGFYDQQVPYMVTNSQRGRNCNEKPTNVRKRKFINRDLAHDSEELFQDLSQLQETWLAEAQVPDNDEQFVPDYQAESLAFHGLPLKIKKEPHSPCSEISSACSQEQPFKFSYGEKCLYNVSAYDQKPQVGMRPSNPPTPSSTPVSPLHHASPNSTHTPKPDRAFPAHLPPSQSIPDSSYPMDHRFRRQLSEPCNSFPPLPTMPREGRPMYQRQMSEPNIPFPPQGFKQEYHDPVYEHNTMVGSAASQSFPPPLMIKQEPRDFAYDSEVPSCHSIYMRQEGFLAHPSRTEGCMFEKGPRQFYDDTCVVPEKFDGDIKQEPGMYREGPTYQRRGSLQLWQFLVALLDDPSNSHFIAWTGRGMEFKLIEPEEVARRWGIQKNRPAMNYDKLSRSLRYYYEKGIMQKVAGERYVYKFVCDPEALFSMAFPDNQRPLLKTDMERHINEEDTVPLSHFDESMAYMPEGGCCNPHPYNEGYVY
HSF1, sequence (Q00613 whole entry): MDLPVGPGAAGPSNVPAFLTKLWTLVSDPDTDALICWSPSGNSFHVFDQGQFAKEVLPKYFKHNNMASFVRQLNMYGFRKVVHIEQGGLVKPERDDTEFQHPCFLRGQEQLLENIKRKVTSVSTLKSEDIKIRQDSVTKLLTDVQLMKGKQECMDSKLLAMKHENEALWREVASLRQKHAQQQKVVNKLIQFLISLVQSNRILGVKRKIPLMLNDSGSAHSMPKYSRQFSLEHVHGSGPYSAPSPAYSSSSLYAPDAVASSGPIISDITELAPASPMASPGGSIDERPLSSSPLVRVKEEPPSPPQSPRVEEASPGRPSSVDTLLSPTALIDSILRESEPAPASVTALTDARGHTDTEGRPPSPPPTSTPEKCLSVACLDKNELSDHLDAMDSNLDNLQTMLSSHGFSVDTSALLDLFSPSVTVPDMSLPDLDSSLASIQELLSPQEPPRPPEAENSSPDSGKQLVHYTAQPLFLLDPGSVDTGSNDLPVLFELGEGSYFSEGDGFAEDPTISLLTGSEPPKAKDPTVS

With TACGCG, the binding signal was 1.11 fold enrichment (6-mer frequency, TF over GST control) with FEV; 1.21 fold enrichment (6-mer frequency, TF over GST control) with ETV5; 1.17 fold enrichment (6-mer frequency, TF over GST control) with HSF1; 1.12 fold enrichment (6-mer frequency, TF over GST control) with SPIC; 1.12 fold enrichment (6-mer frequency, TF over GST control) with ELF4; 1.25 fold enrichment (6-mer frequency, TF over GST control) with ELK4. For the same sequence, the binding signal in the test with ETV2 is 1.21 fold enrichment (6-mer frequency, TF over GST control); with ELF3, 1.19 fold enrichment (6-mer frequency, TF over GST control); with CRX, 1.24 fold enrichment (6-mer frequency, TF over GST control); with ETV1 it was 1.23 fold enrichment (6-mer frequency, TF over GST control); with ERF, 1.13 fold enrichment (6-mer frequency, TF over GST control); in the test with ETV3L, 1.13 fold enrichment (6-mer frequency, TF over GST control). Besides, the binding signal was 1.14 fold enrichment (6-mer frequency, TF over GST control) with ETS2; 1.23 fold enrichment (6-mer frequency, TF over GST control) in the test with SPDEF; 1.02 fold enrichment (6-mer frequency, TF over GST control) with ETV7; 1.09 fold enrichment (6-mer frequency, TF over GST control) in the test with ELF5; 1.16 fold enrichment (6-mer frequency, TF over GST control) with ETV3; 1.15 fold enrichment (6-mer frequency, TF over GST control) with ETV6.

For the origin of these results see publication PMC7862700, “An all-to-all approach to the identification of sequence-specific readers for epigenetic DNA modifications on cytosine”.
